Growth data for 88 molecules are collected here from PubChem BioAssay (NCI).

The panel holds about 83,000 compounds, 20% with a hit somewhere; the sample as a whole holds those more often.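 Negative percent growth values reflect cell death: -40 means 40% of the cells present at the start died, and -100 means all died.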 A number with no mark means an inactive call. The source made the active and inactive calls. Rule for the calls: active = growth percent below 10; inactive = the rest.

This experiment deals with HL-60(TB) leukemia. The experiment is described as follows: NCI-60 one-dose screen, 48 h (100 = growth as untreated, 0 = no growth, -100 = all killed). The following applies: 10 µM unless noted.

Turning to `COc1ccc2c(c1)CCc1c-2n[nH]c1-c1[nH]nc2c1CCc1cc(OC)ccc1-2`, the growth is 23.4%.
`S=C(Cc1ccc2c(c1)CCCC2)N1CCOCC1`: the growth was 85%.
With `Cc1ccc(NC(=O)Nc2cccnc2)cc1NC(=O)Nc1cccnc1`, the growth is 71.1%.
Consider `COc1ccc(-c2csc(C3=C(O)CN(CCCN4CCCC4=O)C3=N)n2)cc1OC`, for which the growth is 114%.
The result for `COc1ccc(C2=NN(c3ccc(S(N)(=O)=O)cc3)C(c3cn(-c4ccccc4)nc3-c3ccc(Cl)cc3)C2)cc1` (stereo not drawn) reads 84.5%.
The result for `COc1cc(N)c2nccc(C)c2c1OC` reads 96.2%; that for `O=[N+]([O-])c1cccc(N=NNc2cccc([N+](=O)[O-])c2)c1`, 79.9%; that for `COc1ccc(Cc2cnc(N)nc2N)cc1OC`, 95.2%.
As for `O=S1(=O)NCCN1CCNc1nccc(-c2c(-c3cccc(O)c3)nc3sccn23)n1`, the growth is 111%.
The result for `C=CC1(C)C(O[Si](C)(C)C(C)(C)C)CC2C3OC(=O)NC31c1cccc3c1[C@H](C(=O)N3C)C2(C)C` (stereo partly drawn) reads 22.9%; that for `Cc1ccc2nc(-c3ccc(C(=O)NNC(=S)Nc4ccccc4)cc3)[nH]c2c1`, 98%.
With `Cc1c(C(=O)NCCC(=O)NO)sc2ncnc(Nc3ccc(NC(=O)Nc4cccc(C(F)(F)F)c4)cc3)c12`, the growth was 105%.
Consider `COc1cccc(-c2nn(-c3ccccc3)cc2-c2ccnc(NCCCNS(=O)(=O)c3ccc(Br)cc3)c2)c1`, for which the growth was 43.3%.
As for `CC(O)c1ncc(/C=C2\SC(=S)N(Cc3ccccc3)C2=O)s1` (stereo not drawn), the figure is 85.2%.
The result for `COc1ccc2nc3cc(Cl)ccc3c(Nc3ccc(O)cc3)c2c1` reads 44.2%; that for `O=C1NCN(CCO)CN1`, 97.5%.
With `Cc1cc(C)on1`, the growth was 76.3%.
The result for `N#Cc1c(Nc2cccc(Cl)c2)sc(C(=O)c2cc3cc(Cl)ccc3o2)c1N` reads 92.9%; that for `CS(=O)(=O)N1CCN(Cc2cc3nc(-c4cccc5[nH]ncc45)nc(N4CCOCC4)c3s2)CC1` (tested in a mixture with another compound), 5.83% (active); that for `CC(Br)c1nc2ccccc2cc1C(N)=O` (stereo not drawn), 104%.
Consider `COc1ccccc1C(=O)Nc1cccc(-c2cc(=O)c3c(OC)c(OC)c(OC)cc3o2)c1`, for which the growth was 57.7%.
The result for `Clc1ccc2nc(CI)c(CI)nc2c1` reads 2.82% (active); that for `CCOC(=O)/C(C#N)=C\c1c[nH]c2ccccc12`, 104%; that for `O=C(CSc1nc2c(n1Nc1ccccc1)-c1ccccc1SC2)Nc1nc(-c2ccc(Cl)cc2)cs1`, 104%.
As for `O=[N+]([O-])c1ccc(N/N=C/C2CCCCCC2)c([N+](=O)[O-])c1`, the growth was 97.1%.
For the molecule `CCC/C=C(\C)C(C)(C#N)C(=O)OCC` (stereo not drawn), the growth is 103%.
With `CN1C(=O)N(C)C2C1NN=c1s/c(=C\c3ccc(C(F)(F)F)cc3)c(=O)n12` (stereo not drawn), the growth was -6.25% (active).
As for `CC/C(=C\c1ccc(N(C)C)cc1)c1nc2ccccc2c(=O)[nH]1`, the figure is 179%.
On to `COc1cnc2c(c1)C(=O)c1c-2n(CCCN2CCN(CCO)CC2)c(=O)c2cc([N+](=O)[O-])ccc12`, for which the growth was 12.7%.
As for `CC(=O)OCC1OC(OC2=C(CC=C(C)C)C(=O)c3ccccc3C2=O)C(OC(C)=O)C(OC(C)=O)C1OC(C)=O` (stereo not drawn), the figure is -36.7% (active).
With `COC(=O)C(c1ccccc1)C(CC(=O)c1ccccc1)c1ccccc1` (stereo not drawn), the growth was 92.5%.
On to `COc1ccc(C/C(C)=C(\c2ccc(Cl)cc2)c2ccc(OCCN3CCCCCC3)cc2)cc1`, for which the growth is 30.7%.
The result for `Cc1cc(Cl)nc(Nc2ccccc2)n1` reads 78.1%.
As to `S=c1cc(S)c2cc(Br)ccc2[nH]1`, the growth is 101%.
For the molecule `COc1cc(C=Nc2oc(-c3ccccc3)c(-c3ccccc3)c2C#N)cc(CN2CCCC2)c1O`, the growth is 102%.
As for `COC(=O)CC/C(C)=N\Nc1ccc([N+](=O)[O-])cc1`, the figure is 24.5%; as for `COc1ccc(/C=N/Nc2cc(=O)[nH]c3ccc(C)cc23)cc1`, 94.2%.
The result for `Cc1ccc(-n2c(C)nn3c(=O)c4c5c(sc4nc23)CN(C)CC5)cc1` reads 96.7%; that for `CC(=O)N=c1ccc2nc3c(cc(N)c4ccccc43)oc-2c1`, -82.9% (active); that for `Cc1nnc(NC/C=C/c2ccccc2)s1`, 98%.
The result for `O=C(c1c[nH]c2ccccc12)C(Sc1nc2ccccc2c(=O)[nH]1)c1ccccc1` (stereo not drawn) reads 93.1%; that for `CCOC(=O)CC1C(CNC(=O)NC)OC(n2cnc3c(NC(=O)Nc4ccccc4)ncnc32)C1O[Si](C)(C)C(C)(C)C` (stereo not drawn), 44.5%; that for `N#Cc1ccc(-n2cnc(NC(=O)[C@H]3CCN(C#N)C3)c2)cc1`, -20.8% (active).
As to `CC/C(=C(/c1ccc(O)cc1)c1ccc(OCCN2CCCCC2)cc1)c1ccc(OC)cc1`, the growth was 81.6%.
Consider `CCNCC(C)(C)O`, for which the growth is 102%.
For the molecule `Cc1cnc(N)s1`, the growth is 97.7%.
`CC(=O)c1cnc(-c2ccccc2)nc1CBr`: the growth was 41.5%.
As to `Cc1ccc(C)c2c1CCC2C(C)C` (stereo not drawn), the growth is 108%.
Consider `Cc1ccc(C(=O)c2ccc(CC(=O)N=Nc3c(O)[nH]c4ccc(Br)cc34)n2C)cc1`, for which the growth was 89.4%.
`COc1cnc2c(c1)C(=O)c1c-2n(CCCn2ccnc2)c(=O)c2cc(Cl)ccc12`: the growth is -26.1% (active).
As for `NS(=O)(=O)c1ccc(-c2cc(-c3nnc(SCC(=O)Nc4ccc(C(=O)/C=C/c5ccc(Cl)cc5)cc4)n3-c3ccccc3)c3ccccc3n2)cc1`, the figure is 92.2%.
As for `CCc1c(C(=O)N[C@@H](C(=O)OCc2ccccc2)C(C)O)[nH]c2ccc(Cl)cc12` (stereo partly drawn), the figure is 122%; as for `COc1ccc2c(c1)C/C(=C\c1cc(-c3ccc4c(c3)OCO4)n[nH]1)C2=O`, 88.3%; as for `O=C(NC(Cc1nnc2n(Cc3ccccc3)c(=O)c3c4c(sc3n12)CCCC4)c1ccccc1)c1ccccc1` (stereo not drawn), -70.3% (active).
Turning to `Nc1ccc(N)c([N+](=O)[O-])c1`, the growth was 110%.
The result for `COc1cc(C(=O)c2c(-c3ccccc3)oc3ccccc23)cc(OC)c1O` reads 5.07% (active).
As for `Nc1nc(CSc2n[nH]c(N)n2)nc(Nc2ccccc2)n1`, the growth is 92.7%.
In the case of `Cc1[nH]n(C(=O)c2ccncc2)c(=O)c1N=Nc1ccc(O)c(C(=O)O)c1`, the growth was 53.4%.
The result for `N#Cc1c(-c2ccccc2)cc(-c2ccccc2)n(CC(=O)NO)c1=O` reads -56.3% (active); that for `NC1=NC(=O)NC1(c1ccccc1)c1ccccc1`, 98.4%.
As for `COc1cc2c(cc1OC)C(=O)/C(=C/c1cccc(OCC(=O)c3ccccc3)c1)C2`, the figure is 89.8%; as for `COc1ccc2[nH]c(=O)c(CN3CCN(c4nccc(-c5ccc(Cl)cc5)n4)CC3)cc2c1`, 90.1%.
As for `Nc1ncc(-c2ccc3ncnc(N4CCc5cc(F)c(Cl)cc54)c3c2)cn1`, the figure is 56.5%; as for `COc1cc(-c2n[nH]nc2-c2ccccn2)cc(OC)c1OC`, 83.3%; as for `COc1ccc(C(C#N)=C2C=CC(=NO)C=C2)cc1`, 52.4%.
Take `CCc1c(Nc2ccc(C)cc2)nc(N)[nH]c1=O`: the growth is 89.6%.
As for `COc1ccc(-c2nc3ncccn3c2-c2nc3ccc(Br)cc3[nH]2)cc1`, the figure is 81.3%; as for `C#C[C@]1(O)CC[C@H]2[C@@H]3CC=C4c5nc(Nc6ccccc6[N+](=O)[O-])sc5CC[C@]4(C)[C@H]3CC[C@@]21C`, 77.7%.
As for `CC12OC(CC(O)C1O)n1c3ccccc3c3c4c(c5c6ccccc6n2c5c31)C(=O)N(CCN1CCCC1)C4=O` (stereo not drawn), the figure is 18.3%.
As for `COc1ccc(NNS(=O)(=O)O)cc1`, the figure is 103%.
In the case of `Fc1ccc(/C=C/c2cc(/C=C/c3ccc(F)cc3)n(-c3cc(F)cc(F)c3)n2)cc1`, the growth is 78.9%.
For `COc1cc(NCc2cn(-c3ccc(C(=O)O)cc3)nc2-c2ccc(C(=O)O)cc2)cc(OC)c1OC`, the growth is 120%.
The result for `O=C1C(Cl)=C(Cl)C(Cl)(Cl)C(Cl)C1(Cl)Cl` (stereo not drawn) reads 77.7%; that for `Brc1ccc2c(c1)c(-c1nc(-c3c[nH]c4ncccc34)cs1)cn2CCCN1CCCCC1`, 13.3%.
With `O=c1[nH]c(=O)c2[nH]c(=O)[nH]c2[nH]1`, the growth is 100%.
The result for `CCOC(=O)c1c(-c2ccc(O)cc2)c(C#N)c2c(C#N)c(N)nn2c1N` reads 22.5%; that for `O=C(CCN1C(=O)/C(=C/c2ccc(O)cc2)SC1=S)Nc1ccc(Cl)cc1`, 65.5%.
The result for `COc1ccc(-c2ccc(-c3ccc(C(=N)N)cn3)s2)cc1OC` reads 94.9%.
As for `C#Cc1cccc(NC(=O)c2ccc(NC(=O)C=C)cc2)c1`, the figure is 80.6% [8.25 µM].
Consider `CC1CCN(CCCCCOc2ccc3oc4cc(Cl)ccc4c(=O)c3c2)CC1`, for which the growth is 43.4%.
The result for `C#C[C@@]1(O)[C@@H](CO)O[C@@H](n2cc(-c3ccco3)c3c(N)ncnc32)[C@@H]1O` reads 89%; that for `O=C1NC(=S)S/C1=C\N1N=C(c2ccc(Cl)cc2)CC1c1ccc(F)cc1` (stereo not drawn), 99.5%; that for `COc1cccc(/C=C2\COc3ccc(-c4ccccc4)cc3C2=O)c1`, -47% (active).
With `CCOC(=O)c1ccc(N(C=O)CCC(=O)CCl)cc1`, the growth is -28.6% (active).
As for `CCOC(=O)NCCCC(=O)NCCc1ccccc1`, the figure is 102%; as for `Cc1c(-c2ccc(O)cc2)n(Cc2ccc(OCCN3CCCCCC3)cc2)c2ccc(O)cc12`, 74.6%.
Regarding `C[C@]12CC[C@@H]3c4ccc(OS(=O)(=O)O)cc4CC[C@H]3[C@@H]1CC[C@@H]2NS(=O)(=O)c1ccc(-c2ccccc2)cc1`, the growth was 43.9%.
As for `NC(=O)N1N=C(c2ccc(Cl)cc2)CC1c1cn(-c2ccccc2)nc1-c1ccc(Cl)cc1` (stereo not drawn), the growth is 80.9%.
